Coupling enz: qHTS Assay for Inhibitors of Fructose-1,6-bisphosphate Aldolase from Giardia Lamblia: Coupling assay counterscreen; coupling enzyme system counterscreen, AmpLite Red fluorescence; activity change, negative = inhibition, % at 58.2 µM, hits read low; 290,000 compounds, 0.67% hits; AID 2472, 2010; in the data active = activity change below about -30%
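Compounds tested against the coupling enzymes alone at 57.5 uM final; readout was AmpLite Red fluorescence (525/598 nm) after 20 min at RT.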
Tau ThT inhib: qHTS for Inhibitors of Tau Fibril Formation, Thioflavin T Binding | Microtubule-associated protein tau (Homo sapiens), P10636 | recombinant tau K18 P301L, heparin-induced fibrillization, ThT fluorescence | Potency, µM (doses to about 57.4 µM), most hits filed as inhibitors | 270,000 compounds, 2.1% hits; also: nearly all actives have a fitted effect of over 55% in size
Target sequence (P10636 561-689 P618L limits assumed): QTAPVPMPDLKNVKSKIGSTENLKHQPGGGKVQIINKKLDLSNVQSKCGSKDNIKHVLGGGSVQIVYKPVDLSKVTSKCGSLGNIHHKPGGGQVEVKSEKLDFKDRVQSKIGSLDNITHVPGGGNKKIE
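Heparin-induced (20 uM) aggregation of recombinant human K18 P301L tau, 15 uM unlabeled with 0.24 uM labeled, pH 7 acetate buffer, 6 hr at 37 C with compound. Fibrils quantified by 30 uM ThT fluorescence after 1 hr ambient incubation.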
Tau fluor counter: Counterscreen qHTS for Inhibitors of Tau Fibril Formation, Fluorescence Polarization | tau K18 P301L Alexa594 fluorescence, heparin fibrillization | Potency, µM (doses to about 57.7 µM) | 280,000 compounds, 0.93% hits | AID 1463, 2008; also: nearly all actives have a fitted effect of over 55% in size
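Human tau K18 P301L (15 uM unlabeled, 0.24 uM Alexa 594-labeled) in 100 mM sodium acetate pH 7 with 20 uM heparin, 6 hr at 37 C. ThT 30 uM added, 1 hr ambient; Alexa 594 FP and total fluorescence read at 555/632 nm.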
Tau fibril FP: qHTS for Inhibitors of Tau Fibril Formation, Fluorescence Polarization | Microtubule-associated protein tau (Homo sapiens), P10636 | K18 P301L tau heparin fibrillization, Alexa594 FP, 6 h | Potency, µM (highest dose often 57.7 µM), most hits filed as inhibitors | 280,000 compounds, 0.39% hits; also: nearly all actives have a fitted effect of over 55% in size
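Steps: dispense K18 P301L tau (15 uM plus 0.24 uM Alexa 594 tracer, final) in pH 7 sodium acetate; add compound; add heparin (20 uM final); incubate 6 hr, 37 C; add ThT (30 uM final); after 1 hr ambient, read FP.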
Large screens that a line does not name were inactive; [ ] = dose if it differs, or a comment. Shown are actives, neighbours in structure and some others; about 2.7% of the full set was active somewhere. Unless noted, calls follow the shape of the dose curve; as a rule, active = well fitted curve in the direction sought with a large enough effect; inconclusive = small, poorly fitted or top-dose-only effect, or another doubt; inactive = no such curve, though single readings can be large; an effect the other way counts as inactive or inconclusive.

COC1=C(Nc2ccc(C)cc2)C(=O)c2ccccc2C1=O	Coupling enz -32, Tau ThT inhib 8.9µM, Tau fluor counter inconclusive, Tau fibril FP inconclusive
Cc1cc(/C([O-])=C(/C(=S)Nc2ccccc2)[n+]2ccccc2)c(C)n1-c1ccccc1	Tau ThT inhib inconclusive
N#C/C(=C\c1ccc(O)c(O)c1)C(=O)Nc1ccccc1	Tau ThT inhib 13µM, Tau fluor counter inconclusive
O=C(CCc1ccccc1)NNC(=S)NC(=O)c1ccc(Cl)cc1	none
COc1ccccc1CNC(=O)C1CCN(S(=O)(=O)c2ccc3c(c2)CCCN3C(C)=O)CC1	none (no result: Coupling enz)
O=C(O)CNC(=O)[C@@H](CS)Cc1ccccc1	none (no result: Tau ThT inhib, Tau fluor counter, Tau fibril FP)
COc1ccc2oc(=O)c(/C(C)=N/Nc3ccccc3)cc2c1	Tau ThT inhib 18µM, Tau fluor counter inconclusive
Cc1cc2nc(CCl)cc(=O)n2[nH]1	none
COc1ccc2[nH]c3c(NCCC4=CCCCC4)ncnc3c2c1	Tau ThT inhib inconclusive, Tau fluor counter 7.9µM[quencher], Tau fibril FP inconclusive
COC(=O)c1ccc(NC(=O)c2c(NCc3ccc(C)o3)sc3c2CCCC3)cc1	Tau ThT inhib inconclusive, Tau fluor counter inconclusive (no result: Coupling enz)
CC(=O)Oc1oc(-c2ccccc2)nc1C=Nc1ccc(N(C)C)cc1	Tau ThT inhib 14µM, Tau fluor counter inconclusive
CC1=C(C#N)C(=O)NC(=O)/C1=C/c1ccc(-c2ccc(S(N)(=O)=O)cc2)o1	Tau ThT inhib 16µM, Tau fluor counter inconclusive
CCCCC(CCC(=O)O)(C(=O)OCC)c1csc(Nc2ccccc2)n1 (configuration not stated)	none
CCCCN1C2=C(C(=O)CC(C)(C)C2)C(c2ccccc2)C2=C1c1ccccc1C2=O (configuration not stated)	Tau ThT inhib 14µM, Tau fibril FP inconclusive
CC1(C)CC(=O)C(=CN2CCOCC2)C(=O)C1	Tau ThT inhib 16µM, Tau fibril FP inconclusive
Cc1[nH]c2ccccc2c1C(=O)COC(=O)c1c(-c2c(F)cccc2Cl)noc1C	Tau fluor counter inconclusive, Tau fibril FP 14.1µM
CCC1=NN2C(=N)/C(=C/c3cc(C)n(Cc4ccccc4)c3C)C(=O)N=C2S1	Tau ThT inhib inconclusive
CC(=O)NS(=O)(=O)c1ccc(N=c2ssc3c2-c2cc(C)ccc2NC3(C)C)cc1	Tau ThT inhib inconclusive
Cc1sc2ccccc2[n+]1CC(=O)c1ccccc1	none (no result: Tau ThT inhib, Tau fluor counter, Tau fibril FP)
O=C(O)Cn1cccc1C(=O)c1ccccc1	Tau ThT inhib 8.9µM, Tau fluor counter inconclusive
O=C(/C=C/Nc1ccc(Nc2ccccc2)cc1)c1cccs1	Tau ThT inhib 1.3µM, Tau fluor counter 7.9µM[quencher], Tau fibril FP inconclusive
O=C(CSc1nc2ccccc2[nH]1)Nc1nc(-c2cccc(Br)c2)cs1	Tau fluor counter inconclusive, Tau fibril FP 14µM
CN(C)c1cc(Cl)c2nonc2c1N	Coupling enz -30, Tau ThT inhib 25µM, Tau fluor counter inconclusive, Tau fibril FP inconclusive
CCn1c(SCC(=O)Nc2sc3c(c2C#N)CCC(C(C)(C)C)C3)nnc1-c1ccco1 (configuration not stated)	none
CN(C)Cc1ccccc1-c1cncnc1NCc1cccs1	none
Cc1ccc(CNC(=O)c2c[nH]n3c(=O)c(Cc4ccc(F)cc4Cl)c(C)nc23)cc1	Tau ThT inhib 28µM, Tau fluor counter inconclusive (no result: Coupling enz)
Cc1ccc2cc(C=C(C#N)C#N)c(N3CCCCC3)nc2c1	Tau ThT inhib 25µM, Tau fibril FP inconclusive
Cc1ccc(C)c(S(=O)(=O)c2nnn3c2nc(Nc2ccc(F)c(Cl)c2)c2sccc23)c1	Tau ThT inhib inconclusive, Tau fluor counter inconclusive, Tau fibril FP 14µM (no result: Coupling enz)
CN1CCN(c2ncc3nc(-c4ccccc4)c(=O)n(C4CC4)c3n2)CC1	none (no result: Tau ThT inhib, Tau fluor counter, Tau fibril FP)
O=C(CSc1nc2ccccc2[nH]1)N1CCN(c2ccc(F)cc2)CC1	none
COc1cccc(C(=O)Nc2ccc3nc(N4CCC(C)CC4)cc(C)c3c2)c1	Tau ThT inhib inconclusive, Tau fluor counter 13µM[quencher] (no result: Coupling enz)
COc1ccc(NC(=O)c2ccccc2NS(=O)(=O)c2ccc(C)cc2)c([N+](=O)[O-])c1	Tau ThT inhib inconclusive, Tau fluor counter inconclusive
O=C(Nc1cccc(Cl)c1)Nc1cc(S(=O)(=O)N2CCCCC2)ccc1Cl	Tau fluor counter inconclusive, Tau fibril FP 11µM
CCC(C)NC(=O)c1cc2c(=O)n(CC)c3ccccc3c2s1 (configuration not stated)	none (no result: Tau ThT inhib, Tau fluor counter, Tau fibril FP)
COc1cccc(-c2cc(C(=O)Nc3ccc(F)cc3)[nH]n2)c1	Tau fibril FP inconclusive (no result: Coupling enz)
O=C(/C=C/c1ccc(Cl)c([N+](=O)[O-])c1)Nc1ccc(N2CCCC2)c(Cl)c1	Tau ThT inhib 1µM, Tau fluor counter inconclusive
O=C1/C(=C/c2cccc([N+](=O)[O-])c2)CCc2ccccc21	Tau ThT inhib 25µM, Tau fluor counter inconclusive
COc1ccc(C2CC(=O)N3CN(c4ccc(C)c(Cl)c4)CSC3=C2C#N)cc1 (configuration not stated)	Coupling enz -36, Tau ThT inhib 32µM, Tau fibril FP inconclusive
O=S(=O)(Nc1cccc(Cl)c1)c1ccc2[nH]c3c(c2c1)CCCCCC3	Tau fluor counter 8.9µM[quencher], Tau fibril FP inconclusive (no result: Coupling enz)
CCOc1ccccc1NS(=O)(=O)c1ccc2oc(=O)c3ncn(C)c3c2c1	none (no result: Coupling enz)
Cc1ccc(O)c(-c2n[nH]c3c2C(c2ccc(F)cc2)N(Cc2ccco2)C3=O)c1 (configuration not stated)	Tau ThT inhib inconclusive, Tau fluor counter 14µM[quencher] (no result: Coupling enz)
O=C(O)CCCN1C(=O)/C(=C\c2ccccc2OCc2ccccc2)SC1=S	none (no result: Tau ThT inhib, Tau fluor counter, Tau fibril FP)
COC(=O)c1c(C)nc2ccccc2c1C(=O)O	none
NC(C(=O)N[C@@H]1C(=O)N2C(C(=O)O)=C(Cl)CS[C@H]12)c1ccccc1 (some centres not stated)	Tau ThT inhib 28µM, Tau fibril FP inconclusive (no result: Coupling enz)
CN(C)c1nc(N)nc(/C(C#N)=C/C2CC3C=CC2C3)n1 (configuration not stated)	Coupling enz -32.6
COc1ccc2sc(N(CCN(C)C)C(=O)c3ccc4ccccc4c3)nc2c1	none (no result: Tau ThT inhib, Tau fluor counter, Tau fibril FP)
CC(C)c1ccc(/C=N/Nc2ccc(C(=O)O)cc2)cc1	Tau ThT inhib inconclusive
Cc1ccccc1Cc1c(C)nc2c(-c3ccccc3)c(C)[nH]n2c1=O	none (no result: Coupling enz)
Cc1cccc(N/N=C(\C=N\N)C(=O)c2ccc(Br)cc2)c1	Tau ThT inhib 14µM, Tau fluor counter 11µM[quencher], Tau fibril FP inconclusive
NCCC[C@@H](CC(=O)N[C@@H]1CCCC[C@H]1C(=O)N[C@H](CC(=O)N[C@@H](CCC(=O)O)CC(=O)O)Cc1c[nH]c2ccccc12)NC(=O)C[C@H](Cc1c[nH]c2ccccc12)NC(=O)[C@@H]1CNCC[C@H]1N	none
COC(=O)C1(C(=O)OC)C/C=C\C/C=C\c2ccccc2[C@@H]1C[N+](=O)[O-]	Tau fibril FP inconclusive
N#C/C(=C/c1ccc(N2CCCC2)c([N+](=O)[O-])c1)c1nc2ccccc2[nH]1	Tau ThT inhib 2.51µM, Tau fluor counter inconclusive
CC(CNC(=O)CN1C(=O)COc2ccc(S(=O)(=O)N3CCCCCC3)cc21)c1ccccc1 (configuration not stated)	none (no result: Coupling enz)
CCOc1ccccc1C(=O)Nc1c[nH]c(=O)[nH]c1=O	Coupling enz -33 (no result: Tau ThT inhib, Tau fluor counter, Tau fibril FP)
CCN1CCN(c2cc(C)c3cc(NC(=O)Cc4ccc(OC)c(OC)c4)ccc3n2)CC1	Tau ThT inhib inconclusive
CCOC(=O)CCN1C(=O)[C@@H]2[C@H]3C(=CC[C@H]2C1=O)C(=O)[C@H]1O[C@H]1[C@H]3O	Tau ThT inhib 4µM, Tau fibril FP inconclusive
